Growth data for 37 compounds are collected here from PubChem BioAssay (NCI).

Structures are written as SMILES. Compounds without any hit were thinned out: in the full panel of roughly 83,000, 20% have a hit.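 Plates (96-well) were seeded with cells, treated with compound at one concentration, and incubated for 48 hours before percent growth was determined.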 A number with no mark means an inactive call. The source made the active and inactive calls. The calls were made as follows: active = growth percent below 10; inactive = the rest.

This experiment has as its system M14 melanoma. As to the kind of experiment: NCI-60 one-dose screen, 48 h (100 = growth as untreated, 0 = no growth, -100 = all killed). Particulars: 10 µM unless noted.
For the compound `COc1cc2c(=O)n(C3CCCCCCC3)c3c4cc[nH]c4ncc3c2cc1OC`, the growth was 71.4%.

As to `C1CCC([PH+](C2CCCCC2)C2CCCCC2[PH+](C2CCCCC2)C2CCCCC2)CC1.[Au].[CH-]1CCCCC1CC1CCCC[N-]1` (configuration not stated), the growth is -54.6% (active).

For the compound `CCCCN1CCCC[C@@H]1C(=O)N[C@H](C(=O)N(C)[C@H](C[C@@H](OC(C)=O)c1nc(C(=O)NC2CCC(C(=O)OC)CC2)cs1)C(C)C)C(C)C` (some centres not stated), the growth is -2.18% (active).

`CS(=O)(=O)CCN1CC2CCCC(C2)C1`: the growth was 98.6%.

Regarding `COC(=O)[C@@H](C)C[C@H](Cc1ccccc1)NC(=O)c1nc([C@@H](C[C@H](C(C)C)N(C)C(=O)[C@@H](NC(=O)[C@H]2CCCCN2C)C(C)C)OC(C)=O)sc1C(C)C`, the growth is -26.6% (active).

As to `C=CC[Se]C(=O)c1ccccc1OC(C)=O`, the growth was -6.78% (active).

`CC(C)[C@@H]1NC(=O)[C@]2(C)CSC(=N2)c2csc(n2)CNC(=O)C[C@@H](/C=C/CCS)OC1=O`: the growth is 10.1%.

As for `Clc1cccc(Cl)c1Cl`, the growth was 94.7%.

Take `O=C(CC1(O)C(=O)Nc2ccc(Cl)cc21)c1ccc(C(=O)NCC2CCC3(CC2)OOC2(CCCCC2)OO3)cc1` (configuration not stated): the growth was 52%.

With `COc1ccc(C(O)(C(=O)O)c2ccc(OC)cc2)cc1`, the growth was 86.2%.

With `CCn1c2ccccc2c2cc(C(=O)c3ccc(C)c4ccccc34)ccc21`, the growth was 2.37% (active).

Take `COC(=O)[C@]12CCC(C)(C)C[C@H]1[C@H]1C(=O)C[C@@H]3[C@@]4(C)C[C@@]5(CC(C)(C)[C@@H]4CC[C@@]3(C)[C@]1(C)CC2)OO[C@@](C)(C(F)(F)F)O5`: the growth was 99.2%.

On to `CC[C@]12C=CCN3CC[C@@]4(c5ccc(OC)cc5N(C)[C@H]4[C@@](O)(C(=O)OC)[C@@H]1OC(=O)CCCC[P+](c1ccccc1)(c1ccccc1)c1ccccc1)[C@@H]32`, for which the growth was 29.4%.

As for `CCCCCCCCOC(=O)CCN1CC1`, the growth was 107%.

As for `CC1[C@H](C)OC(=O)CC(O)CC(O)CC(O)CCC(O)C(O)C[C@]2(O)CC(O)C(C(=O)O)C(CC(OC3O[C@H](C)[C@@H](O)[C@H](N)[C@@H]3O)/C=C/C=C/C=C/C=C/CC/C=C/C=C/[C@H](C)[C@H]1O)O2` (some centres not stated), the growth is 98.6%.

For `c1cc2c(c3c1CCNC3)OCO2`, the growth is 101%.

In the case of `Cc1ccc(N2COOC3(OOC2)C2CC4CC(C2)CC3C4)cc1`, the growth was 97.8%.

For `O=C(CC1(O)C(=O)N(Cc2ccccc2)c2ccc(Br)cc21)c1ccc(C(=O)NCC2CCC3(CC2)OOC2(CCCCC2)OO3)cc1` (configuration not stated), the growth is 41.9%.

In the case of `C[C@@H]1C[C@@]2(C)[C@@H](CC[C@@H]3[C@@H]2CC[C@]2(C)C(=O)CC[C@@H]32)CC1=O`, the growth is 96.9%.

In the case of `CCN(CC)c1ccc2c(c1)OC(N)=C(C#N)C2c1cc(OC)c2c(c1)OCO2` (configuration not stated), the growth was 7.87% (active).

Consider `O=P(Oc1ccc(Cl)cc1)(N1CC1)N1CC1`, for which the growth is 86.5%.

In the case of `O=[N+]([O-])c1cc(I)cc([N+](=O)[O-])c1`, the growth is 98.8%.

For the compound `CC(=O)O[C@H](C[C@H](C(C)C)N(C)C(=O)[C@@H](NC(=O)[C@H]1CCCCN1C)C(C)(C)C)c1nc(C(=O)N[C@@H](Cc2ccccc2)C[C@H](C)C(=O)O)cs1`, the growth is 3.36% (active).

For the compound `CC[C@H](C)[C@H](NC(=O)[C@H]1CCCCN1C)C(=O)N(C)[C@H](C[C@@H](O)c1nc(C(=O)N[C@@H](Cc2ccccc2)C[C@H](C)C(=O)O)cs1)C(C)C`, the growth was 64.5%.

For the compound `CN1CCC(O)(c2ccc(F)cc2)C(C(=O)c2ccc(F)cc2)C1` (configuration not stated), the growth is 106%.

For the compound `O=C1NC(=O)C(=Cc2cccn2CCCCCn2c3ccccc3c(=O)c3ccccc32)C(=O)N1`, the growth is 102%.

Regarding `COC(=O)[C@@H](C[C@H](Cc1ccccc1)NC(=O)c1csc([C@@H](C[C@H](C(C)C)N(C)C(=O)[C@@H](NC(=O)[C@H]2CCCCN2C)C(C)C)OC(C)=O)n1)NC(=O)OCc1ccccc1`, the growth is -41.7% [9.5 µM] (active).

As to `CN(C)CCCOc1ccc2c(c1)c(C(=O)C(=O)NCCO)cn2Cc1ccccc1`, the growth is 101%.

In the case of `COc1cc(C=Nc2cc(Cl)cc(Cl)c2)ccc1N(CCCl)CCCl`, the growth was 92.2%.

Consider `CCOC(=O)N[C@H]1CCc2c(Br)c(OC)c(OC)c(OC)c2-c2ccc(SC)c(=O)cc21`, for which the growth was 0.572% (active).

`C/C(CC(C)(C)N1CC1)=N\NC(=O)Nc1cccc2ccccc12`: the growth was 72.8%.

`C[C@]12CCc3sc(-c4ccccc4O)nc3C1=CC[C@@H]1[C@@H]2CC[C@]2(C)C(=O)CC[C@@H]12`: the growth was 106%.

Take `CC[C@H](C)[C@H](NC(=O)[C@H]1CCCCN1C)C(=O)N(C)[C@H](CC(=O)c1nc(C(=O)N[C@@H](Cc2ccccc2)C[C@H](C)C(=O)O)cs1)C(C)C`: the growth is 57.9%.

For the compound `COc1cccc(/C=C/[N+](=O)[O-])c1`, the growth was 12.3%.

Consider `O=C1CC2(CC3(Cl)C(Cl)=C(Cl)C2(Cl)C3(Cl)Cl)C(=O)O1` (configuration not stated), for which the growth was 95.4%.

On to `CC12CCC3C(CCC4=CC(=O)CCC43CF)C1CCC2=O` (configuration not stated), for which the growth was 103%.

On to `Nc1ccc(-c2nc3cc(F)ccc3[se]2)cc1F`, for which the growth is 91.8%.
